Compounds with a hit are over-represented: about 3.6% of the library has one in this group of screens.
NPSR antagonist – neuropeptide S receptor (human) antagonism, cAMP | CHO-NPSR cells, cAMP TR-FRET, antagonist mode | Potency, µM (top dose mostly 38.3 µM), for inactives: top-dose activity change, negative = inhibition, most hits filed as inhibitors | 220,000 tested, 1% active; also: % is scaled to controls: 0 for no effect and ±100 for the full control effect; nearly all actives have a fitted effect of over 50% in size
Sfp PPTase inh – Sfp phosphopantetheinyl transferase inhibition; Q9F4F7; Biochemical Sfp PPTase activity, qHTS; Potency, µM, without a hit: largest response in the series, negative = inhibition, most hits filed as inhibitors; 310,000 tested, 3.5% active; AID 1490;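 also: the enzyme is Sfp with the accession as filed and its product quenches rhodamine fluorescence; 0% = enzyme reaction without inhibitor and -100% = no enzyme wells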
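Fluorescence-quenching assay: 15 nM Sfp-PPTase preincubated 15 min at room temperature with compound, then 5 uM rhodamine-CoA and 12.5 uM BHQ-2-labelled YbbR peptide added. Fluorescence (ex 525/em 598 nm) read at start and after 30 min; difference gives rate.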
IMPase Li cell – cell-permeable IMPase inhibitors with lithium potentiation. CHO-M1 cells, IP1 TR-FRET (IP-One), carbachol + lithium. Potency, µM (top dose mostly 59.4 µM), without a hit: at the top dose activity, negative = IMPase inhibition, hits mostly inhibitors. 210,000 tested, 0.35% active;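 also: IP1 builds up when IMPase is blocked and the TR-FRET signal falls; plate controls were basal vehicle for no effect and high inhibitor control for full effect; nearly all actives have a fitted effect of over 50% in size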
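Test compounds were applied to CHO-M1 cells previously cultured for 16–30 h at 2000 per well. A small lithium amount accompanied them; after 30 min at 37C, IP1 was quantified by TR-FRET.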
JMJD2E inh – blocks human JMJD2E demethylase activity | 230,000 tested, 1.6% active | JMJD2E catalytic domain, FDH-coupled NADH fluorescence (FDH is formaldehyde dehydrogenase) | Potency, µM (highest dose often 57.1 µM), without a hit: at the top dose activity change, negative = inhibition, actives largely listed as inhibitors | AID 2147; active = well fitted inhibition curve with a large enough effect, not every such curve was filed as active; inconclusive = small, poorly fitted or top-dose-only effect, or another doubt; inactive = no such curve, though single readings can be large or run the other way;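 also: 0% = wells with enzyme and -100% = buffer wells without enzyme; nearly all actives have a fitted effect of over 50% in size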
Epigenetic reg – derepresses silenced GFP reporter in murine cells; Potency, µM (highest dose often 53.9 µM), inactives show top-dose GFP activation, actives largely listed as activators; murine LDR cells, GFP reporter derepression, 30 h; 280,000 tested, 0.2% active; also: % of control where 0% means no effect; nearly all actives have a fitted effect of over 60% in size
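Murine LDR cells carrying a silenced, genomically integrated CMV-driven GFP reporter were exposed to compound for 30 hours at 37 C. After PBS washes, GFP-positive cells (20–120 um objects) were counted by laser-scanning microplate cytometry.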
KAT2A inh – GCN5L2 (KAT2A) acetyltransferase inhibition | Q92830 | GCN5L2 HAT assay, ThioGlo1 CoA-SH fluorescence | Potency, µM (series often up to 58.9 µM), for the others: top-dose activity change, negative = inhibition, hits mostly inhibitors | 390,000 tested, 0.21% active; also: % is scaled to controls: 0 for no effect and ±100 for the full control effect
Target sequence (Q92830 whole entry, looked up): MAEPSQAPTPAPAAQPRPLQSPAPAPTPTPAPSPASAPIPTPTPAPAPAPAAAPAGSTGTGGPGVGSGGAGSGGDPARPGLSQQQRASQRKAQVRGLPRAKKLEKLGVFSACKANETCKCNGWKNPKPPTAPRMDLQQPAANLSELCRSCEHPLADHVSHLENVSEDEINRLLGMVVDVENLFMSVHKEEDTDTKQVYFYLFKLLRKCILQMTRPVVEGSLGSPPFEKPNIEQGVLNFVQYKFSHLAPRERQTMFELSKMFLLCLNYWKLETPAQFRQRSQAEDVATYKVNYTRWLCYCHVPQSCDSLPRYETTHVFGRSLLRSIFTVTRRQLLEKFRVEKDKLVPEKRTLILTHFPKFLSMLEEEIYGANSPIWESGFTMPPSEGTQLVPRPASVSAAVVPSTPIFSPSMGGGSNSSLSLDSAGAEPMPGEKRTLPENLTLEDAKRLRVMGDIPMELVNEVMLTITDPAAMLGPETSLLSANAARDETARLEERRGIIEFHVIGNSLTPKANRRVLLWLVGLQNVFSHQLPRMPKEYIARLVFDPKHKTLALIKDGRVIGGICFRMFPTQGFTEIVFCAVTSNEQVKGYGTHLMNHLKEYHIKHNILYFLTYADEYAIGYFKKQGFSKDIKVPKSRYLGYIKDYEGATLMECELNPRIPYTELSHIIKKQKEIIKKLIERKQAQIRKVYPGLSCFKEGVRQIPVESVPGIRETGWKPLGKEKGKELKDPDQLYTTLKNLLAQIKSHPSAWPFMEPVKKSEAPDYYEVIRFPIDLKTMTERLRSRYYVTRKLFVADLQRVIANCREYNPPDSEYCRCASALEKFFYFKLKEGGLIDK
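GCN5L2 (20nM final) in 50mM HEPES, 0.1mM EDTA pH 7.5, 0.01% Tween-20 was preincubated 15 min at room temperature with compound, then given ThioGlo1 (50uM), H3(1-25) peptide (75uM) and acetyl-CoA (70uM); CoA-thiol fluorescence (Ex340/Em540) was read at 0 and 20 min.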
* hit, by the source's call; ? = inconclusive; · = not tested or not shown; [ ] = remark or other dose. Unless noted, calls follow the shape of the dose curve; as a rule, active = well fitted curve in the direction sought with a large enough effect; inconclusive = small, poorly fitted or top-dose-only effect, or another doubt; inactive = no such curve, though single readings can be large; an effect the other way counts as inactive or inconclusive. Potency is read from the fitted curve at half-maximal effect.

SMILES	NPSR antagonist	Sfp PPTase inh	IMPase Li cell	JMJD2E inh	Epigenetic reg	KAT2A inh
COC(=O)C1=C(C)N(CCCC(=O)O)C(=O)NC1c1cc2c(cc1[N+](=O)[O-])OCO2 (centres undefined)	-3.5%	31.6µM*	10.8%	?	-1.6%	-0.8%
O=c1c2cc(-c3ccccc3)sc2nc2n1CCC2	-0.8%	13.2%	5.5%	35.5µM*	0.9%	-2.9%
NCC[C@H](O)C(=O)N[C@@H]1C[C@H](N)[C@@H](O[C@H]2O[C@H](CN)CC[C@H]2N)[C@H](O)[C@H]1O[C@H]1O[C@H](CO)[C@@H](O)[C@H](N)[C@H]1O	·	3.2%	·	·	·	-5.3%
COc1ccc2cc(Br)ccc2c1CC(=O)N1CCCC1	·	6.1%	·	·	·	1.4%
c1ccc(-c2nccc(-c3ccco3)n2)nc1	4.5%	6.6%	0.0%	?	1.1%	-4.3%
O=C(CN1C(=O)COc2ccccc21)NCCCN1CCc2ccccc2C1	14.3%[46.1 µM]	20µM*	22.7%[38.3 µM]	-3.9%	-1.1%	2.7%
CCc1cc2c(cc3c(=O)n(CC(=O)NCCc4ccccc4)ncn32)s1	·	·	·	·	3.5%	-6.3%
CCc1c(C)sc(NC(=O)c2cc(CC(C)C)on2)c1C#N	3.2%[46.1 µM]	-6.6%	-0.6%[38.3 µM]	36.0%	-0.2%	-3.3%
CCOC(=O)c1cnc2c(OC)cccc2c1N1CCN(c2ccccc2OC)CC1	?	79.4µM*	·	?	-0.3%	-14.6%
Cc1c(/C(O)=C2/C(=O)C(=O)N(Cc3cccnc3)C2c2cccs2)cnn1-c1ccccc1 (centres undefined)	3.3%[46.1 µM]	-5.1%	7.08µM*	-1.9%	-1.0%	-6.6%
O=C(NC1CCN(Cc2ccccc2)C1)c1ccc(Cc2nc3ccccc3[nH]2)cc1 (centres undefined)	·	·	·	·	-3.0%	·
Clc1ccc(CSCCc2ccncc2)cc1Cl	·	·	2.3%	·	·	·
CCN=C1S/C(=C\c2ccc(-c3cccc(C(=O)O)c3)o2)C(=O)N1CC	-19.1%	20µM*	10.8%	-19.3%	-1.5%	-0.2%
CCOc1ccc(CCNC(=O)Cn2ccc3cc(S(=O)(=O)N4CCCCCC4)ccc32)cc1	·	·	·	·	-1.8%	-11.6%
Cc1ccc(-c2nc(N3CCN(C)CC3)c3ccccc3n2)cc1	·	13.3%	·	·	·	2.1%
CC(C)[C@H](NC(=O)CNC(=O)OC(C)(C)C)C(=O)N[C@H](C=O)C(C)C	·	27.4%	-11.4%	·	1.1%	11.4%
Cc1ccc(N2CSC3=C(C#N)C(c4cccs4)CC(=O)N3C2)cc1 (centres undefined)	-0.5%[46.1 µM]	1.41µM*	-29.0%[38.3 µM]	?	-1.0%	?
Cc1nc2ccc(C(=O)N/N=C/c3ccccc3O)cc2[nH]1	·	19.6%	·	·	·	-7.2%
O=C1C2=C(C(=O)c3ccccc31)C1O[C@](c3ccsc3)(Cc3ccccc31)O2	·	-3.3%	·	·	·	-9.7%[12.7 µM]
CCOC(=O)C1=C(O)/C(=C\c2ccc(CNC(=O)C(=O)Nc3ccccc3)o2)N=C1C	-18.6%[46.1 µM]	31.6µM*	71.6%[38.3 µM]	-5.6%	-6.6%	-29.9%
O=c1c2ccccc2c(C=Nc2ccccc2O)c(O)n1-c1nccs1	47.3%	9.9%	·	-3.5%	-1.1%	-13.2%
O=C(NC1(C(F)(F)F)N=C2SCCN2C1=O)C1CCCCC1 (centres undefined)	3.3%[46.1 µM]	63.1µM*	21.9%[38.3 µM]	-3.8%	-1.0%	4.8%
Fc1ccccc1/C=C1\CCCC2=C1NC(=S)NC2c1ccccc1F (centres undefined)	-28.8%	28.2µM*	20.0%	?	-0.5%	-18.9%
Cc1cc(O)cc(O)c1C(=O)OC1(C)C(=O)C=C2C=C(/C=C/CO)OC=C2C1=O (centres undefined)	·	-8.7%	3.3%	-9.4%	1.1%	·
C[C@@H](Oc1ccc(Oc2cnc3ccc(Cl)cc3n2)cc1)C(=O)O	?	·	12.8%	-1.5%	3.7%	·
SMILES	NPSR antagonist	Sfp PPTase inh	IMPase Li cell	JMJD2E inh	Epigenetic reg	KAT2A inh
CCc1nc2sc3c(=O)[nH]cnc3c2c2c1CSC(C)(C)C2	-3.0%	44.7µM*	·	?	-0.5%	-4.9%
O=C(O[C@@H]1Cc2c(O)cc(O)cc2OC1c1ccc(O)c(O)c1)c1cc(O)c(O)c(O)c1 (some centres undefined)	·	50.1µM*	-6.1%	7.08µM*	0.2%	-27.9%
N#Cc1c(-c2ccccc2)cc(-c2cccs2)nc1SCC(=O)O	·	56.2µM*	·	·	·	-1.5%
O=C(Nc1ccc(F)cc1)C(=O)C1C(=O)Nc2ccccc21 (centres undefined)	34.7%	19.2%	·	-5.8%	2.1%	-4.2%
Cc1ccc(-c2nn3c(C)nnc3s2)cc1NC(=O)c1ccc(-c2cccc(Cl)c2)o1	-13.6%[46.1 µM]	22.4µM*	11.1%[38.3 µM]	-16.1%	0.7%	-23.8%
COc1ccc(NC(=O)CN(C)C(=O)c2cccc(S(=O)(=O)N3CCN(C)CC3)c2)cc1	·	·	·	·	·	0.0%
Cc1cc(C)c2oc(-c3ccc(C)c(NC(=S)NC(=O)c4cccs4)c3)nc2c1	-1.2%[46.1 µM]	-9.8%	-11.3%[38.3 µM]	-11.7%	?	-13.8%
C=CCOC(=O)C1=C(C)NC(SCC(N)=O)=C(C#N)C1c1ccc(C)cc1 (centres undefined)	11.3%	19.9%	·	-27.6%	-1.7%	-29.5%
O=C(O)CC(O)CC(O)/C=C/c1c(C2CC2)nc2ccccc2c1-c1ccc(F)cc1 (centres undefined)	·	10.0%	·	·	·	6.6%
CSCC[C@@H]1NC(=O)[C@@H](NC(=O)[C@H](CCCNC(=N)N)NC(=O)[C@H](CC(C)C)NC(=O)[C@H](CCSC)NC(=O)[C@H](CC(=O)O)NC(=O)[C@H](Cc2ccccc2)NC(=O)[C@@H](N)CC(=O)O)CSSC[C@@H](C(=O)N[C@@H](Cc2c[nH]c3ccccc23)C(=O)N[C@@H](CCC(N)=O)C(=O)N[C@@H](Cc2ccc(O)cc2)C(=O)O)NC(=O)[C@@H]2CCCN2C(=O)[C@H](CCCNC(=N)N)NC(=O)[C@H](Cc2ccccc2)NC(=O)[C@H](C(C)C)NC(=O)[C@H](CCCNC(=N)N)NC(=O)CNC(=O)[C@H](CC(C)C)NC1=O	·	·	·	·	·	-14.4%
COC(=O)C1=C(C)N(Cc2ccccc2)C(=NCc2cccc(Cl)c2)N[C@H]1c1cccc(F)c1	·	56.2µM*	·	·	·	-7.2%

Compound activity deposited in PubChem by National Center for Advancing Translational Sciences (NCATS).
